The record followed here is publication PMC7819943, “Rice protein-binding microarrays: a tool to detect cis-acting elements near promoter regions in rice”.

The full ranking holds about 35,000 sequences; the median of “fluorescence intensity (a.u.)” is about 10,000, and the highest 2% start at about 52,000. Many of the other results were omitted from the sample, so the highest values are more common in it than they were.

The target in the experiment is T1, OsWOX13 (Oryza sativa, UniProt Q5QMM3 1-267).
T1 sequence: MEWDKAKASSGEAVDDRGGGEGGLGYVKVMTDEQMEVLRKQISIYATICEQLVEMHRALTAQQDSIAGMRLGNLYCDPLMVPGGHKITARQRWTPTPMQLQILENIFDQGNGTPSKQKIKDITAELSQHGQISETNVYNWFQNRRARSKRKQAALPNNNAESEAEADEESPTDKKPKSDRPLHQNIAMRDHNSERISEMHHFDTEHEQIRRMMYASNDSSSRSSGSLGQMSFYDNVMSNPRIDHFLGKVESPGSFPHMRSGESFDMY
As to the kind of experiment: protein-binding microarray (RPBM); PBS, 2% BSA, 51.3 ng/ul salmon testes DNA, 50 uM zinc acetate, 200 nM TF, 25 C, 1 h; high values mean tight binding. As to conditions: protein: recombinant; tags: N-terminal polyhistidine and DsRed monomer fusion (pET32a); label: CyDye5-dUTP incorporated in the synthesized complementary strand; 3' TTTTT single-stranded linker to array surface; dsDNA, one strand shown. The procedure, abridged:
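Binding signal here means per-feature fluorescence intensity in arbitrary units. The values were read on an Axon 4000B scanner after a custom Agilent array, double-stranded by primer extension with Cy5-dUTP, was incubated with 200 nM protein at 25 °C for 1 h in PBS with 2% BSA, salmon testes DNA and 50 µM zinc acetate, then washed. The proteins were transcription factors with an N-terminal polyhistidine tag and DsRed, expressed in E. coli BL21-CodonPlus and purified on Ni–NTA.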
For “CTTCTAATTATTTGATATTAGGTCATTCTCTAATATTCACCGGAGTCACCTAGTGCAG”, the binding signal is 21400 fluorescence intensity (a.u.).
Consider “TAGTCGTGTCAATTTGGAAAATTGGAAAGCCGTGGGGAGACGGAGTCACCTAGTGCAG”, for which the binding signal was 11400 fluorescence intensity (a.u.).
Then “CCCTATCAATTACCTTCACTATCATATTAATCATTGTAGGCGGAGTCACCTAGTGCAG”, with 24100 fluorescence intensity (a.u.).
The figure for “CATCTGGCGATTGCATATTAATTTGCATGGCGAAGCTTCCCGGAGTCACCTAGTGCAG” is 5830 fluorescence intensity (a.u.); for “TGAAAATGATTTGGGATGGCATTTCAGCGGGTTGGGCTCACGGAGTCACCTAGTGCAG” it is 22000 fluorescence intensity (a.u.).
Then “CAAATTTAAATTTGAATTATATCCGATTTAAATTTGAATTCGGAGTCACCTAGTGCAG”, with 21800 fluorescence intensity (a.u.); and “GGGCTGTTTAGTTTTGGATTGATTGAGCAATGTAATATAACGGAGTCACCTAGTGCAG”, with 22200 fluorescence intensity (a.u.).
Turning to “TGTATTGCCTAATTAATTTTATGCGCCTTTAATTTACTGCCGGAGTCACCTAGTGCAG”, the binding signal is 16800 fluorescence intensity (a.u.).
With “TTCAAATTAAGCTGCTTTAGATTATAATCTGAAGCTGGGCCGGAGTCACCTAGTGCAG”, the binding signal was 17800 fluorescence intensity (a.u.).
Then “ATATAAATTGACTATTAAATATATTGACTATATGTAAATTCGGAGTCACCTAGTGCAG”, with 25600 fluorescence intensity (a.u.); and “TTAATTGATTTAGTTGGTGACCTTATATCTTGTTTAGATACGGAGTCACCTAGTGCAG”, with 60600 fluorescence intensity (a.u.); and “GGCCGATTGATTGGGTCCGAGTAATCTCGGAAATGTGGGGCGGAGTCACCTAGTGCAG”, with 53600 fluorescence intensity (a.u.).
Then “TATTAATTAATTAACCTTAATTAATAAACAGGCAAAAGAACGGAGTCACCTAGTGCAG”, with 40700 fluorescence intensity (a.u.); and “CTTCTGATAACAACTGATTAGAAACTATGTTAATTTGATGCGGAGTCACCTAGTGCAG”, with 31100 fluorescence intensity (a.u.); and “TTTAATTAATCACGCGCTAATAGACTGCTCCGTTTTCCGTCGGAGTCACCTAGTGCAG”, with 55800 fluorescence intensity (a.u.).
As for “GTAGATCAATTTCCTTAACCGAATATAGCAAGAATCCGACCGGAGTCACCTAGTGCAG”, the binding signal was 3270 fluorescence intensity (a.u.).
In the case of “ATGACTATTTTCACCTATAATTATAAGTTATGGAACAATACGGAGTCACCTAGTGCAG”, the binding signal was 4820 fluorescence intensity (a.u.).
The figure for “CATTGATTTTGTTTTATTATTTTGGTTGGTGGTGCCGTGTCGGAGTCACCTAGTGCAG” is 39100 fluorescence intensity (a.u.); for “TTAATTTGTTGTGATTAACGTGGCATGCATGACACTAAAGCGGAGTCACCTAGTGCAG” it is 26900 fluorescence intensity (a.u.); for “TGTCTGACTGACTGACTGGCTGCTGCTGCTGCTCATTCCTCGGAGTCACCTAGTGCAG” it is 23800 fluorescence intensity (a.u.).
The figure for “CGTCCGTCATTGATTATGCCAGATCATAGCTGTACGTCGTCGGAGTCACCTAGTGCAG” is 21300 fluorescence intensity (a.u.); for “CTCGCCATCTTCGCCGTCCTTGCTTTCTTATATAAATTTTCGGAGTCACCTAGTGCAG” it is 4080 fluorescence intensity (a.u.).
As to “GGGCATAAATTTTGGTGATTTTCGGTTTTCTGAAGTTCCTCGGAGTCACCTAGTGCAG”, the binding signal was 7130 fluorescence intensity (a.u.).
The figure for “GCTTAATTAGCTTGTATTTAGTTGGTTAATTTAGTGTTGTCGGAGTCACCTAGTGCAG” is 43600 fluorescence intensity (a.u.); for “AAATATTATAATTGATTGTCGATGAAACATCGGGTTGTACCGGAGTCACCTAGTGCAG” it is 46200 fluorescence intensity (a.u.).
Then “CATGGTGAATTGGTGATTTTATAATGATGCTAAGCTTTGACGGAGTCACCTAGTGCAG”, with 4860 fluorescence intensity (a.u.); and “CTGGATTGATTGGGAGTGTTGGGTTTCGGGCTAGATCTGGCGGAGTCACCTAGTGCAG”, with 65200 fluorescence intensity (a.u.).
Then “TTATATAGTTACCAAAATTTGACAGCAAACTAAATGTAGCCGGAGTCACCTAGTGCAG”, with 3680 fluorescence intensity (a.u.).
With “AGGTGGCCCCATTAATTGATGATGAAATGCAAACCTAAATCGGAGTCACCTAGTGCAG”, the binding signal was 9480 fluorescence intensity (a.u.).
The figure for “TATTAATTGGATAAAGTCATCTATATTAATGTGGATAATACGGAGTCACCTAGTGCAG” is 17600 fluorescence intensity (a.u.); for “GTTTATTTGGGCCTGATTGGCACAGATGGTAGTGCCATGTCGGAGTCACCTAGTGCAG” it is 31700 fluorescence intensity (a.u.); for “GCACTGATTGAATTGAACTGTATAGAACAAAATGAAATTTCGGAGTCACCTAGTGCAG” it is 19600 fluorescence intensity (a.u.).
The figure for “TATAATTGATCTTTGTAGTTATTTTGTTGCATACATAAGACGGAGTCACCTAGTGCAG” is 29100 fluorescence intensity (a.u.); for “ACAGATTGAGAGGGAGCTCAGGGAACCAGTCTCACAAAATCGGAGTCACCTAGTGCAG” it is 8100 fluorescence intensity (a.u.); for “GCAAATGTAGGTAAGATTGAGATTGACTTTATGTGGGTCCCGGAGTCACCTAGTGCAG” it is 12500 fluorescence intensity (a.u.).
Then “AGTTTTCAAAATTTGACTTTAAAATTTAAATCTTAAATCACGGAGTCACCTAGTGCAG”, with 3970 fluorescence intensity (a.u.); and “AAACTTGATGGAATTCTTTAAATGTTCGATTGCTGGAGAGCGGAGTCACCTAGTGCAG”, with 16700 fluorescence intensity (a.u.).
As to “GTAGGAACACTAATTAATCACTCATTGATATGTGTAATCCCGGAGTCACCTAGTGCAG”, the binding signal was 14700 fluorescence intensity (a.u.).
In the case of “CGGATTAATTAGGCTTAATAAATTCATCTCGCAGTTTCCTCGGAGTCACCTAGTGCAG”, the binding signal is 50800 fluorescence intensity (a.u.).
In the case of “GCTCTATCACAAAATAAACTAGAGTTATGAAGCTGGATTTCGGAGTCACCTAGTGCAG”, the binding signal is 4850 fluorescence intensity (a.u.).
Then “GCATAGATTATTATGCAGAAAGTTCATGTATATGACCAGCCGGAGTCACCTAGTGCAG”, with 6640 fluorescence intensity (a.u.); and “TACAAATTGATTGGCTATAGGTCAAATAGTGGATCCTAGACGGAGTCACCTAGTGCAG”, with 56000 fluorescence intensity (a.u.).
